PubChem BioAssay (NCATS)
Results filed as inconclusive are left out. Activity calls are given as the source filed them. Unless noted, the call rests on the fitted dose curve; in most records, active means well fitted curve in the direction sought with a large enough effect; inconclusive means small, poorly fitted or top-dose-only effect, or another doubt; inactive means no such curve, though single readings can be large; an effect the other way counts as inactive or inconclusive.

Legend:
[1] = molecular target: Cytochrome P450 1A2 (Homo sapiens) (UniProt P05177); assay: p450-cyp1a2 (AID 410; calls by dose curve; further: potency means the concentration at half of the fitted maximal effect)
Summary of the method: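 20nM CYP1A2, 100uM Luciferin-ME (=Km), 100mM KPO4; cpd 10 min RT; +NADPH regen, 60 min RT; stop/detect 20 min; luminescence. Normalized to furafylline 57 uM = full inhibition.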

[2] = NFAT Signaling Pathway (AID 444; active means well fitted curve in either direction with a large enough effect, not every such curve was filed as active;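 further: carbachol stimulus at about its EC50 of 1 µM final; on the % scale 0 is the no-effect control and ±100 the full control effect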); conditions: Jurkat NFAT-bla M1, carbachol, beta-lactamase ratio, 5 h; at 17.2 µM (top of the series) unless noted
Summary of the method: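 Jurkat cells carrying an NFAT-driven β-lactamase reporter and co-transfected muscarinic M1 receptor were treated with compound plus carbachol (1 uM final, an EC50 level) for 5 h at 37 °C. CCF4 loading followed for 1 h at RT; 460/530 nm ratio gave %activity.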

[3] = Stat Signaling Pathway (AID 446; active means well fitted curve in either direction with a large enough effect, not every such curve was filed as active;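 further: ME-180 cervical cancer cells given 40 pM IL-6 alongside compound; SIE-controlled beta-lactamase reporter measured as 460/530 nm FRET emission ratio; on the % scale 0 is the no-effect control and ±100 the full control effect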); conditions: ME-180 (cervical carcinoma) SIE beta-lactamase reporter, IL-6 stimulated, 5 h; at 17.2 µM (top of the series) unless noted
Summary of the method: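 Overnight-plated ME-180 cells bearing a STAT Inducible Element beta-lactamase reporter; 5 h co-exposure to compound and 40 pM IL-6; values normalized to 300 pM IL-6 and 125 nM JAK inhibitor controls.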

[4] = molecular target: Glucocorticoid receptor (Homo sapiens) (UniProt P04150); assay: GR-GFP Redistribution (AID 450;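 active means compounds whose dose series gives a full or clear partial fitted curve of increased nuclear translocation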; further: potency means the concentration at half of the fitted maximal effect)
[5] = molecular target: Glucocorticoid receptor (Homo sapiens) (UniProt P04150); assay: GR-EFC Redistribution (AID 451; calls by dose curve; further: potency means the concentration at half of the fitted maximal effect); conditions: CHO-K1 GR-EFC translocation, beta-gal luminescence, 2 h
Summary of the method: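 CHO-K1 cells stably expressing nuclear-localized β-gal enzyme acceptor and GR fused C-terminally to the enzyme donor fragment; ligand-driven nuclear translocation restores β-gal by complementation. Compounds titrated up to 46 uM final, 2 h at 37 °C; luminescence read.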

[6] = molecular target: Mitogen-activated protein kinase 10 (Mus musculus) (UniProt Q61831); assay: JNK3 AlphaScreen Assay (AID 530; active means well fitted curve in either direction with a large enough effect, not every such curve was filed as active;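 further: kinase came from lysate of stimulated human HepG2 cells; signal reports phosphorylation of biotinylated GST-cJun 1-79 at Ser73 with 10 µM ATP; on the % scale 0 is the no-effect control and ±100 the full control effect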)
Summary of the method: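 Biotinylated GST-cJun(1-79) served as substrate for JNK3 in HepG2 lysates stimulated with IL-1beta and TNF-alpha. ATP was 10 uM final, pH 7.6. Ser73 phosphorylation was quantified by AlphaScreen (680 nm excitation).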

[7] = molecular target: 3',5'-cyclic-AMP phosphodiesterase 4B (Homo sapiens) (UniProt Q07343); assay: qHTS Assay for Inhibitors of PDE-IV (AID 607; active means well fitted activation curve with a large enough effect in the main read-out, with a control signal flat, not every such curve was filed as active; further: % of control where 0% means no effect)
Summary of the method: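 Live HEK293 cells with a modified cyclic nucleotide-gated (CNG) channel report intracellular cAMP via membrane-potential dye fluorescence (ex 535/em 590 nm). Endogenous PDE-IV was targeted. Compounds were tested at up to 22.9 uM final; RO 20-1724 100 uM served as control.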

[8] = molecular target: Ubiquitin carboxyl-terminal hydrolase 1 (Homo sapiens) (UniProt O94782); assay: Inhibitors of USP1/UAF1: Pilot qHTS (AID 504865);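 further: rhodamine fluorescence freed from ubiquitin-rhodamine substrate followed over time; top concentration of the series differs between compounds; on the % scale 0 is the no-effect control and ±100 the full control effect; nearly all actives have a fitted effect of over 35% in size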
Summary of the method: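 In 50mM HEPES pH 7.8 containing 0.5mM EDTA, 1mM TCEP, 0.1 mg/ml BSA and 0.01% Tween-20, 1nM USP1/UAF1 is exposed to compound for 15 min, then Ub-Rho (150nM final) is added and fluorescence is read over time.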

[9] = molecular target: Guanine nucleotide-binding protein G(i) subunit alpha-1 (Homo sapiens) (UniProt P63096); assay: qHTS Assay for Inhibitors of RGS12 GoLoco Motif Activity (Green Fluorophore) (AID 879);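 further: 0% = labeled peptide with Gαi1 and full inhibition = labeled peptide alone without protein; negative values mean loss of peptide binding seen as reduced polarization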
Summary of the method: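 A drop in FITC polarization marked displacement of the FITC-tagged RGS12 GoLoco peptide (10 nM) from Gαi1 (50 nM). Compounds were incubated 10 min at room temperature in Tris pH 7.5 buffer containing 150 mM NaCl, 0.1 mM GDP and 0.05% NP40; unlabeled peptide titration served as control.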

[10] = qHTS Assay for Identification of Small Molecule Agonists for Thrombopoietin (TPO) Signaling Pathway (AID 917); further: on the % scale 0 is the no-effect control and ±100 the full control effect
Summary of the method: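 Cell-based luciferase reporter screen. Mouse Ba/F3 line stably expressing human TPO receptor; IL-3 removed overnight before plating. Co-treatment with compound and EC50 TPO (26 pM), 24 hrs at 37 C, then luminescence.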

[11] = molecular target: Muscarinic acetylcholine receptor M1 (Rattus norvegicus) (UniProt P08482); assay: qHTS Assay for Antagonists of Acetylcholine Muscarinic M1 Receptor: Kinetic Measurement of Intracellular Calcium Response (AID 943);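 further: Fluo-4 calcium signal as peak divided by basal fluorescence over 4 min; nearly all actives have a fitted effect of over 75% in size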
Summary of the method: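 Read-out: peak over basal Fluo-4 fluorescence, kinetic at 1 Hz for 4 min after EC80 carbachol (100 nM final). Rat M1-CHO cells, dye loaded 1 h at 37C, compound added 10 min before agonist.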

[12] = molecular target: Pyruvate kinase (Leishmania mexicana) (UniProt Q27686); assay: qHTS Validation Assay for Inhibitors of Leishmania Mexicana Pyruvate Kinase (AID 945);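 further: 0% = DMSO only neutral control wells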
Summary of the method: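 LmPYK E451W 0.2 nM; 0.5 mM PEP, 0.1 mM ADP, 7 mM MgCl2, 50 mM KCl, imidazole pH 7.2, 0.01% Tween 20, 0.05% BSA; 1 h RT; PKLight luminescence; DMSO-normalized.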

[13] = molecular target: Pyruvate kinase PKM (Homo sapiens) (UniProt P14618); assay: qHTS Assay for Activators of Human Muscle Pyruvate Kinase (AID 954; active means well fitted curve in the direction sought with a large enough effect, not every such curve was filed as active;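 further: 0% = uninhibited enzyme and -100% = no enzyme or full thiadiazolimine inhibition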)
Summary of the method: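 Screening used highly purified human pyruvate kinase M2 under submaximal activity, with PEP at its Km and ADP below Km. After an hour at room temperature, ATP was read by luciferase luminescence.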

[14] = molecular target: Alpha-galactosidase A (Homo sapiens) (UniProt P06280); assay: Counterscreen for Glucocerebrosidase Inhibitors: qHTS Assay for Human alpha-Galactosidase at pH 4.5 (AID 992); further: 0% is about no effect
Summary of the method: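 Each compound is preincubated briefly with 2 nM enzyme before substrate addition (80 uM); plates then sit 20 min at ambient temperature, are quenched with 1M NaOH/1M glycine, and read fluorometrically.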

[15] = molecular target: alpha-glucosidase (Oryza sativa, rice) (UniProt Q653V4); assay: Counterscreen for Glucocerebrosidase Inhibitors: qHTS Assay for Rice alpha-Glucosidase at pH 5.0 (AID 997);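 further: 0% = full activity with enzyme and -100% = basal without enzyme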
Summary of the method: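 Endpoint fluorogenic assay at pH 5.0: compounds (0.7 nM to 77 uM) titrated against 4 nM rice enzyme and 400 uM 4-MU-alpha-glucoside for 20 min at room temperature; NaOH/glycine stop, read ex 365/em 440 nm, Hill-fitted AC50.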

Cytochrome P450 1A2 (Homo sapiens), sequence (P05177 whole entry, looked up): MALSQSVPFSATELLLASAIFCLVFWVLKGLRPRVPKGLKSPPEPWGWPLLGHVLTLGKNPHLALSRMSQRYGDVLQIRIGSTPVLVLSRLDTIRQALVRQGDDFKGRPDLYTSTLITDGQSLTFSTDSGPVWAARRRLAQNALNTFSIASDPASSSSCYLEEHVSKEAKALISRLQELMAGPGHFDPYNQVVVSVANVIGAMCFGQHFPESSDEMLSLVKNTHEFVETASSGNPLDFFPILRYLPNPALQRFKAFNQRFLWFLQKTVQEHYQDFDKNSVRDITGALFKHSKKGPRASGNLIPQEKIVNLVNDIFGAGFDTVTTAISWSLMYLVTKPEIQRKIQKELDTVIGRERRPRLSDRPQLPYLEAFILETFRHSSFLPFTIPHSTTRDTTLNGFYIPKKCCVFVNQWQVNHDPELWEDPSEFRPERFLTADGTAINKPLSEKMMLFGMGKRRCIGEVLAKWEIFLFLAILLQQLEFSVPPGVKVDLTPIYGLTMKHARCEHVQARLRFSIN
Glucocorticoid receptor (Homo sapiens), sequence (P04150 whole entry, looked up, the tested form may be a part): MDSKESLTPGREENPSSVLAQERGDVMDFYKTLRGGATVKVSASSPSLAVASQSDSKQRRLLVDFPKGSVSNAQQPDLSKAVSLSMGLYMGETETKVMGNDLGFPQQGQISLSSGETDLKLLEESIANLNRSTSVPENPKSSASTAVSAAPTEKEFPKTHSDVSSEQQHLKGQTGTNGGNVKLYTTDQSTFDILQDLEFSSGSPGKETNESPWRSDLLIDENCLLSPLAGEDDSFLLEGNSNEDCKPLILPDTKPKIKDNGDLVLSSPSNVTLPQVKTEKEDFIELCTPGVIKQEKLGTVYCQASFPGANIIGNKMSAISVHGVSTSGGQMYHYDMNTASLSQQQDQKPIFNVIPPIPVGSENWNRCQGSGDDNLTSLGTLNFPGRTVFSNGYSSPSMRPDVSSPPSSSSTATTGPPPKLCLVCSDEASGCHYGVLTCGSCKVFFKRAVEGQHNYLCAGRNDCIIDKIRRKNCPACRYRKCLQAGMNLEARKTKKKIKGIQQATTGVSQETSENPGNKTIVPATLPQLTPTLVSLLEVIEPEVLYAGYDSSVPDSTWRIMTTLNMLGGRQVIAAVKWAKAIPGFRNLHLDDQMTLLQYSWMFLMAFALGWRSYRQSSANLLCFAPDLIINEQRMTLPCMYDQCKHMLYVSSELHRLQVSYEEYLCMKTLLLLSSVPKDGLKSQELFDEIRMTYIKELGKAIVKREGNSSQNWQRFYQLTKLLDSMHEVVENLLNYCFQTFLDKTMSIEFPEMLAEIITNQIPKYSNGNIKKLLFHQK
3',5'-cyclic-AMP phosphodiesterase 4B (Homo sapiens), sequence (Q07343 whole entry, looked up): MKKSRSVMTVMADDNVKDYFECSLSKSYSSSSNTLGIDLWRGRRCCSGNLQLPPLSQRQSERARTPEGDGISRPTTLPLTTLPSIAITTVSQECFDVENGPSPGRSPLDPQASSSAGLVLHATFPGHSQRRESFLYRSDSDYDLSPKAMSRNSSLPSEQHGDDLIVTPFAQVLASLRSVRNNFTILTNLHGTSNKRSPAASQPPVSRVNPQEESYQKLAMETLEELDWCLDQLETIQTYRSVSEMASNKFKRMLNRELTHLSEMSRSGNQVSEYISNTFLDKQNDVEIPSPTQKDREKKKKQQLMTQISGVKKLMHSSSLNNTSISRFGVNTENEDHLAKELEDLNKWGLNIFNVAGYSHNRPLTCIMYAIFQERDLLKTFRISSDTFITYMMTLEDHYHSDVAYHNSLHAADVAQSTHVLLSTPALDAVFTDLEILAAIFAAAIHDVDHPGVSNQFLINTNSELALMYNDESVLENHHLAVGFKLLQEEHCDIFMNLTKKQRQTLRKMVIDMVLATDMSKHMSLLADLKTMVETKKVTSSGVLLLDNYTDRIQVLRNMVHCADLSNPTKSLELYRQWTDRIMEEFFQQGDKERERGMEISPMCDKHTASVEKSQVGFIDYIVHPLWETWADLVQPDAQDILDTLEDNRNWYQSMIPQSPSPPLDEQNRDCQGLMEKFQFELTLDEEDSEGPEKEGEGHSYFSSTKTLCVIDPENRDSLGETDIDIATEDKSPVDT
Ubiquitin carboxyl-terminal hydrolase 1 (Homo sapiens), sequence (O94782 whole entry, looked up): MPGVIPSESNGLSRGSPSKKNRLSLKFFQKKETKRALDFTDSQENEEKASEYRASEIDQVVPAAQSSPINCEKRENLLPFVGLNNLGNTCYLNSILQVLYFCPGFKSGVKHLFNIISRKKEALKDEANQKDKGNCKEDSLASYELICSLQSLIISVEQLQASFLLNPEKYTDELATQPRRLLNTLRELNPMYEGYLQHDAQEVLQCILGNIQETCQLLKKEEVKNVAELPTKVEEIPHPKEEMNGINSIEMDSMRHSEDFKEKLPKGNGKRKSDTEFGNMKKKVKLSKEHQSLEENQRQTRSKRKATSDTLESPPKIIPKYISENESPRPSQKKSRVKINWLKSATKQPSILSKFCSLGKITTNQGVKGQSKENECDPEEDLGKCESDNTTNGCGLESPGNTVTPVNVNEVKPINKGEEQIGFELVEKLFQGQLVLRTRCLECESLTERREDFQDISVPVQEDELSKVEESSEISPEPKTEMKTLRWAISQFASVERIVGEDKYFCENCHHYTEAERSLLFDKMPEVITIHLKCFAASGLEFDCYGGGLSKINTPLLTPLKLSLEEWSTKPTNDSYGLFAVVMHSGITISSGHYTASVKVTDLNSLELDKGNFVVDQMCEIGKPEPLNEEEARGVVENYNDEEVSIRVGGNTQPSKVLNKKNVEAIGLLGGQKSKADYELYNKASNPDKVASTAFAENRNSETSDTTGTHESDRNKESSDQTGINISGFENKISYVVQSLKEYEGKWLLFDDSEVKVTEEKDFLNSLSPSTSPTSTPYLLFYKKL
Alpha-galactosidase A (Homo sapiens), sequence (P06280 whole entry, looked up): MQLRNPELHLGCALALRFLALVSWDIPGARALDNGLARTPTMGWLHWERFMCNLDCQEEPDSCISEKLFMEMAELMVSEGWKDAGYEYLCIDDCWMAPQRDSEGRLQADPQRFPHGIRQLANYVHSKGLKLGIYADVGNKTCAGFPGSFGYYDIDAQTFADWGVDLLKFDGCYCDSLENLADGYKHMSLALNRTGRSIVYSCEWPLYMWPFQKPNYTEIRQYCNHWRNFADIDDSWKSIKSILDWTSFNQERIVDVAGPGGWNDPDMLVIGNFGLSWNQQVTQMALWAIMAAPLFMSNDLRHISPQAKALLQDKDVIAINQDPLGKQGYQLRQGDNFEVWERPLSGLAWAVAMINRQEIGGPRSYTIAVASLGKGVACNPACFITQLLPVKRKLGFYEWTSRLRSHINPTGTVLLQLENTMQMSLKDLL
Pyruvate kinase (Leishmania mexicana), sequence (Q27686 2-499 E452W): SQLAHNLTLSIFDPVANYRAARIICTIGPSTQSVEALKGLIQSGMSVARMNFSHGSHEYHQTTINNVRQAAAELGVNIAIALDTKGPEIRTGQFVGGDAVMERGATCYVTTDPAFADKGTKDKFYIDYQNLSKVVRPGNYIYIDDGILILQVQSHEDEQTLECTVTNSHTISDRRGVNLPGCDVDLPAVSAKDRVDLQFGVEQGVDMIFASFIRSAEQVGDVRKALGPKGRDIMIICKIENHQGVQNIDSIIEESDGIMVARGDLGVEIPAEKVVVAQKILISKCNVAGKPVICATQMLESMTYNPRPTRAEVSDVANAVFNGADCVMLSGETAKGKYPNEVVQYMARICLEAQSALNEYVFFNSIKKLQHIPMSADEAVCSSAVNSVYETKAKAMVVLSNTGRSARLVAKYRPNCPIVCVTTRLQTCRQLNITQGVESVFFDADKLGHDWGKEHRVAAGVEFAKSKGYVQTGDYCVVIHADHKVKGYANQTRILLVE
Pyruvate kinase PKM (Homo sapiens), sequence (P14618 whole entry, looked up): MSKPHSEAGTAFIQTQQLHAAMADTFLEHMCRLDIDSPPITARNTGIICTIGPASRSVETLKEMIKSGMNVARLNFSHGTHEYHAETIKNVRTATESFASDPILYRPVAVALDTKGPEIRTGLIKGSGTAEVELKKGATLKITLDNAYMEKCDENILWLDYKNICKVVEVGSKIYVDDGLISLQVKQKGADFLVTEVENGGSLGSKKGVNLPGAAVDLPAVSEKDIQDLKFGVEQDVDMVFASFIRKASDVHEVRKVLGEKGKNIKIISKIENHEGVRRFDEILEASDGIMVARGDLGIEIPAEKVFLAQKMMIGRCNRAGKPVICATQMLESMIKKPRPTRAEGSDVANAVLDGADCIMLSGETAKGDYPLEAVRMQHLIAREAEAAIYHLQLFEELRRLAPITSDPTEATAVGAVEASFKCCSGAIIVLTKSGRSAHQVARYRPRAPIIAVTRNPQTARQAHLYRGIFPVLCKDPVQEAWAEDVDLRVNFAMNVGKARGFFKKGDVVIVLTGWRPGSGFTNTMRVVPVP
Muscarinic acetylcholine receptor M1 (Rattus norvegicus), sequence (P08482 whole entry, looked up): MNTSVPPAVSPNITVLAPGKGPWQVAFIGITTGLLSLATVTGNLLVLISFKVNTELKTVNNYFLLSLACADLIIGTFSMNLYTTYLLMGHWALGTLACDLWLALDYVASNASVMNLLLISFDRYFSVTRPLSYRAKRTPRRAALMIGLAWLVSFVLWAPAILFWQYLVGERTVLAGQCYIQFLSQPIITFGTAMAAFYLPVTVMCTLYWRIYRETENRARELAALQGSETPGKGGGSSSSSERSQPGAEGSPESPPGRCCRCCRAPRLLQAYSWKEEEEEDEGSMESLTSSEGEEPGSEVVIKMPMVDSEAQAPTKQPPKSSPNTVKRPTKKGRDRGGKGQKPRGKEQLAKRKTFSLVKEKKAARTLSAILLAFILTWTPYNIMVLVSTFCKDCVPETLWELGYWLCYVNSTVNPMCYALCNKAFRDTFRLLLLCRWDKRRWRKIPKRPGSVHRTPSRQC

COc1cc(/C=C\C(=O)N2CCC=CC2=O)cc(OC)c1OC
inactive: Potency [4] > 20.6 µM | Potency [5] > 20.6 µM | Potency [6] | Potency [7] | Potency [8]
active: Potency [1] 0.2 µM | activity change, negative = inhibition [2] -142% | activity, negative = inhibition [3] -101%

Cc1cc(C)c(/C=C2/C(=O)Nc3ccccc32)[nH]1
active: Potency [1] 0.794 µM
inactive: activity, negative = inhibition [3] -25.4% [at 38 µM] | Potency [7] | outcome [9] | Potency [10] | Potency [11] | Potency [12] | outcome [13] | outcome [14] | outcome [15]
